Reference: PubChem BioAssay
Calls of active or inactive are those of the source. Unless noted, no rule for the calls is given here.

Assays:
[1] = compounds binding Alexa647 anti-His antibody – biochemical, small-molecule microarray, 635 nm fluorescence, artefact control for SMM control protein annotation, primary screen (AID 1128); details: higher = more signal;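 also: score merges feature fluorescence with signal-to-noise for each printed compound spot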
[2] = tested on: Human papillomavirus type 1a E7 protein (residues 1-88); assay: HPV1a E7 small-molecule binders, primary screen, biochemical, small-molecule microarray, residues 1-88, 635 nm (AID 1129); details: small-molecule microarray binding, fluorescence 635 nm; higher = more signal
[3] = molecular target: Focal adhesion kinase 1 (Homo sapiens) (UniProt Q05397); assay: PTK2 protein binding on printed compound slides – biochemical, small-molecule microarray, 635/667 nm fluorescence, BSA, DTT, primary screen (AID 1130); details: 635 nm fluorescence, higher = more signal;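 also: composite of spot emission at 667 nm and signal to noise over triplicate slides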
[4] = tested on: Fibrinogen (Alexa647-labelled); assay: Alexa647-fibrinogen binding to printed small molecules – biochemical, small-molecule microarray, 635/667 nm fluorescence, artefact control for SMM control-protein annotation, profiling panel (AID 1131); details: fibrinogen-A647 binding fluorescence, higher = more signal;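 also: z-score merges 667 nm fluorescence with per-spot signal-to-noise over triplicate slides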
[5] = molecular target: Follistatin (Homo sapiens) (UniProt P19883); assay: FST protein binding to printed compounds – biochemical, small-molecule microarray, 635/667 nm fluorescence, primary screen (AID 1132); details: 635 nm fluorescence, higher = more signal
[6] = molecular target: Fibroblast growth factor 2 (Homo sapiens) (UniProt P09038); assay: basic fibroblast growth factor binding to printed compounds – biochemical, small-molecule microarray, 635/667 nm fluorescence, primary screen (AID 1133); details: FGF2, fluorescence 635/667, higher = more signal
[7] = JC-1 mitochondrial potential readout, lung cancer cells – cell-based, A549, JC-1 fluorescence, basal, 24 h, 100 nL, profiling panel (AID 1138); details: higher = more signal;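 also: A549 lung adenocarcinoma cells under basal conditions with no added stimulus; test concentration not given here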
Lefty1 = Lefty1 protein binding to printed compounds – biochemical, small-molecule microarray, 635/667 nm fluorescence, primary screen (AID 1139); details: fluorescence 635/667, higher = more signal
[8] = tested on: wheat germ agglutinin (Triticum aestivum), Alexa647-labelled; assay: Alexa647-WGA lectin binding to printed small molecules – biochemical, small-molecule microarray, 635/667 nm fluorescence, artefact control for SMM control-protein annotation, profiling panel (AID 1140); details: WGA-A647 binding, 635 nm fluorescence, higher = more signal;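 also: score merges 667 nm feature emission with signal to noise over triplicate slides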
[9] = molecular target: Luciferin 4-monooxygenase (Photinus pyralis) (UniProt P08659); assay: inhibition of purified Photinus pyralis luciferase – biochemical, luminescence, purified enzyme, 2006 set, primary screen (AID 1141); details: purified firefly luciferase, SteadyGlo luminescence, 30 min; higher = more signal, called active from +8 up or from −8 down;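 also: cell-free assay with purified firefly luciferase at 100 ng per well in PBS; test concentration not given here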
[10] = tested on: Wnt5a (protein binding on small-molecule microarray); assay: small molecules binding Wnt5a protein – biophysical, small-molecule microarray, 635/667 nm fluorescence, primary screen (AID 1142); details: 635 nm fluorescence, higher = more signal;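 also: fluorescence read at 667 nm with signal to noise per printed feature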
[11] = ATP-based viability of Huh7 replicon cells – cell-based, CellTiter-Glo luminescence, basal, 48 h, cytotoxicity control for HCV replication inhibitor project, primary screen (AID 1143); details: higher = more signal, called active from +8 up or from −8 down;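 also: Huh7 hepatoma cells carrying a hepatitis C replication reporter with no stimulus; test concentration not given here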
[12] = Pseudomonas biofilm growth suppression – PAO1 strain, BacTiter-Glo luminescence, LB-PBS, primary screen (AID 1144); details: P. aeruginosa PAO1 biofilm, 12 h, higher = more signal
[13] = basal CRE-LacZ reporter activity in PC12 – cell-based, unstimulated, primary screen (AID 1145); details: no forskolin, luminescence, 4.5 h, higher = more signal, called active from +8 up or from −8 down
[14] = forskolin-driven CRE-LacZ activity in PC12 – cell-based, CRE-LacZ reporter, forskolin-stimulated, primary screen (AID 1146); details: luminescence, 4.5 h, higher = more signal, called active from +8 up or from −8 down;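 also: PC12 cells with 6xCRE LacZ reporter stimulated by forskolin 10 µM; beta-galactosidase reporter signal reflecting CREB driven transcription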
[15] = molecular target: Streptavidin (Streptomyces avidinii) (UniProt P22629); assay: compounds binding control protein streptavidin – biophysical, small-molecule microarray, 635/667 nm fluorescence, artefact control for SMM compound annotation, primary screen (AID 1147); details: higher = more signal;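 also: signal reflects streptavidin binding to arrayed compounds as a control protein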
[16] = probe aInhba binding on compound microarray – biochemical, small-molecule microarray, 635/667 nm fluorescence, primary screen (AID 1148); details: higher = more signal;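 also: score merges 667nm spot fluorescence with signal-to-noise for antibody binding to printed compounds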
Torsin-1A (Homo sapiens) [17] = molecular target: Torsin-1A (Homo sapiens) (UniProt O14656); assay: TOR1A wild-type binding on microarray – cell lysate, small-molecule microarray, lysate, 635/667 nm, primary screen (AID 1149); details: COS7 hTOR1A-WT lysate, 635 nm fluorescence, higher = more signal
Torsin-1A (Homo sapiens) [18] = molecular target: Torsin-1A (Homo sapiens) (UniProt O14656); assay: torsin A mutant lysate binding on microarrays – cell lysate, small-molecule microarray, COS7 lysate, 635/667 nm fluorescence, primary screen (AID 1150); details: COS7 hTOR1A mutant lysate, 635 nm fluorescence, higher = more signal;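 also: score pools 667 nm emission and signal to noise measuring lysate protein binding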
[19] = tested on: Sonic hedgehog protein (Shh); assay: Sonic hedgehog microarray binding compounds – biochemical, small-molecule microarray, 635/667 nm fluorescence, primary screen (AID 1151); details: 635 nm fluorescence, higher = more signal;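 also: Shh protein binding to compounds spotted on small-molecule microarray slides; score combines spot fluorescence intensity with signal-to-noise across triplicate slides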

Streptavidin (Streptomyces avidinii), sequence (P22629 whole entry, looked up): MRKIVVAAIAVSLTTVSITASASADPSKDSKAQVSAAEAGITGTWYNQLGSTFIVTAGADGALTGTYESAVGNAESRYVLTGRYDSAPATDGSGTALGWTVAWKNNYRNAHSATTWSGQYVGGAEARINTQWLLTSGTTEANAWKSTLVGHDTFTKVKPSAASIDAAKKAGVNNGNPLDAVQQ
Focal adhesion kinase 1 (Homo sapiens), sequence (Q05397 whole entry, looked up): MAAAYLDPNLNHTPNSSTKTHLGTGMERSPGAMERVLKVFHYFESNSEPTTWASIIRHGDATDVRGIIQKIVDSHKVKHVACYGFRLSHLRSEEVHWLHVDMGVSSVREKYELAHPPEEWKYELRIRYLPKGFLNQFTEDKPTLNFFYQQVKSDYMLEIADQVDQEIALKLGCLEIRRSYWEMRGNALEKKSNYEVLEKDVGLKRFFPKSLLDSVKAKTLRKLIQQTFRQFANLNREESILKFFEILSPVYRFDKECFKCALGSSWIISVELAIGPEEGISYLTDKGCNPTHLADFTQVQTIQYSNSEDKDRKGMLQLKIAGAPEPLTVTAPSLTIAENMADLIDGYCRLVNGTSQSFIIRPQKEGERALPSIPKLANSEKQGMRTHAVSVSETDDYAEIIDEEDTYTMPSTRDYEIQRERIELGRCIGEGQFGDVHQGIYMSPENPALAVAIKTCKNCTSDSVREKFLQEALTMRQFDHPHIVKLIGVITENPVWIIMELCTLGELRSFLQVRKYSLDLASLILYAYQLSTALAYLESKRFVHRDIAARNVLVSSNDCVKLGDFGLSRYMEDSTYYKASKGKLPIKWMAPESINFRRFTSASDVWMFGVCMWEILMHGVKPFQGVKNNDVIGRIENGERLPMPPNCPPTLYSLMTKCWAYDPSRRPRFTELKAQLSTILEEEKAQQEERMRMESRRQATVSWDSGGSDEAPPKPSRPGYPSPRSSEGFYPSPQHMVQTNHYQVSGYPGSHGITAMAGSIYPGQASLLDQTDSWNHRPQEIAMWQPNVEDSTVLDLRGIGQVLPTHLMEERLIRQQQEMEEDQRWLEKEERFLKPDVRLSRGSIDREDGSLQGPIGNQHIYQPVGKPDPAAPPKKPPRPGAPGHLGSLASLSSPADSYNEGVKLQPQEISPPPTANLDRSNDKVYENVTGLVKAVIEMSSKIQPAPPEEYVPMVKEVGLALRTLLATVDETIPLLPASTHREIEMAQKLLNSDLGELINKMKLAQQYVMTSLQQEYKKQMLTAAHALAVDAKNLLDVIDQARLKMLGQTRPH
Fibroblast growth factor 2 (Homo sapiens), sequence (P09038 whole entry, looked up): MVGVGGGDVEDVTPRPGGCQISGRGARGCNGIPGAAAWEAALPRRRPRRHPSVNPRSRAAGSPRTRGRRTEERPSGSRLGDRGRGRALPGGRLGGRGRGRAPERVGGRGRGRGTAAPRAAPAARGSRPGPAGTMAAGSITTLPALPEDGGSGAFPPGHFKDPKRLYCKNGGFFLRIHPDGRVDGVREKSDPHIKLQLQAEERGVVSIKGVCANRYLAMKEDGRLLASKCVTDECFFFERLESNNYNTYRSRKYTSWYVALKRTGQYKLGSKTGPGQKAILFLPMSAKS
Luciferin 4-monooxygenase (Photinus pyralis), sequence (P08659 whole entry, looked up): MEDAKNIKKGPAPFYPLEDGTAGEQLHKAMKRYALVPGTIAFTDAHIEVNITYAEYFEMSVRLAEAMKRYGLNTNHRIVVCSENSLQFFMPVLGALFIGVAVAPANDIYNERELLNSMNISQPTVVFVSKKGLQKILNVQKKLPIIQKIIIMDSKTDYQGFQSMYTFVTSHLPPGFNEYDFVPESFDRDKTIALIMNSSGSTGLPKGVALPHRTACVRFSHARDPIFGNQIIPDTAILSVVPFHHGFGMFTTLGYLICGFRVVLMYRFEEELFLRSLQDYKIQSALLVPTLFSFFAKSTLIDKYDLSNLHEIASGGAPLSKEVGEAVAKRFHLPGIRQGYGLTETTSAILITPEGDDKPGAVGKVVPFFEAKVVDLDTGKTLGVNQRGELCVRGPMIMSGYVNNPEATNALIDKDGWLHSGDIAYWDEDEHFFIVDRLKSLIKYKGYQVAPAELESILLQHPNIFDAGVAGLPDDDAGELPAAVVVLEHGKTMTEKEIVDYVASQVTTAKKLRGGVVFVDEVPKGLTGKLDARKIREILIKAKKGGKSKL
Follistatin (Homo sapiens), sequence (P19883 whole entry, looked up): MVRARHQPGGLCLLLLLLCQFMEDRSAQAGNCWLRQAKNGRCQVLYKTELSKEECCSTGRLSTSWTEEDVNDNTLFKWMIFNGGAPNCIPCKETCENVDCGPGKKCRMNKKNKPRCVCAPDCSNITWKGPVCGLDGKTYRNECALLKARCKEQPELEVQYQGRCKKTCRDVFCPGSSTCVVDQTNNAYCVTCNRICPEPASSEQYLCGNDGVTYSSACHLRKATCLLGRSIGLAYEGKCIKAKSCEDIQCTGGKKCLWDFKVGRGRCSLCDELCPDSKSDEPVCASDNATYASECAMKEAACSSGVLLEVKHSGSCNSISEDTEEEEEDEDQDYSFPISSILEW
Torsin-1A (Homo sapiens), sequence (O14656 whole entry, looked up): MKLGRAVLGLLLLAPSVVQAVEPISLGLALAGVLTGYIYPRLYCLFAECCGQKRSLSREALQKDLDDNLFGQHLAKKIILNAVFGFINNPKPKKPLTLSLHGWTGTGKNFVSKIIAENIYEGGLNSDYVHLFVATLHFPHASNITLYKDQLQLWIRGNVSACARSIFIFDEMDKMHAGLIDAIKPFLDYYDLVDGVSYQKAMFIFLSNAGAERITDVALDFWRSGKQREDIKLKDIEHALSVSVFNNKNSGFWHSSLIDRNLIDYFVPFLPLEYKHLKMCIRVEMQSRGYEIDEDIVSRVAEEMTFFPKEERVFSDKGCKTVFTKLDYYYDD

| SMILES | composite z-score [1] | composite z-score [2] | composite z-score [3] | composite z-score [4] | composite z-score [5] | composite z-score [6] | z-score [7] | composite z-score (Lefty1) | composite z-score [8] | z-score [9] | composite z-score [10] | z-score [11] | z-score [12] | z-score [13] | z-score [14] | composite z-score [15] | composite z-score [16] | composite z-score (Torsin-1A (Homo sapiens) [17]) | composite z-score (Torsin-1A (Homo sapiens) [18]) | composite z-score [19] |
| --- | --- | --- | --- | --- | --- | --- | --- | --- | --- | --- | --- | --- | --- | --- | --- | --- | --- | --- | --- | --- |
| CC(C)C[C@@H]1NC(=O)[C@H]2C[C@@H](C(=O)NCCCCCCNC(=O)CS)[C@@H](c3cccc(OCCO)c3)N2C1=O | 1.19 | 1.21 | 0.236 | 0.855 | 1.43 | 1.64 | 1 | 1.57 | 0.96 | -1.05 (inactive) | 1.35 | 0.263 (inactive) | -0.436 (inactive) | -1.49 (inactive) | -1.47 (inactive) | 0.357 | 0.0574 | 1.53 | 1.67 | 2.13 |
| CN1C(=O)C2C(C1=O)C1C=C(CCCO)C2C(c2cccs2)N1C (stereo not given) | 0.121 | -0.612 | -0.0834 | -0.234 | 0.143 | 0.0096 | 1.15 | -0.76 | -0.1 | -0.39 (inactive) | 0.0691 | -0.273 (inactive) | 0.0748 (inactive) | 0.236 (inactive) | 0.289 (inactive) | -0.96 | 0.141 | -0.381 | -0.332 | -0.11 |
| COC(=O)[C@@]1(Cc2ccc(OC)cc2)[C@H]2c3cc(C(=O)N4CCCC4)n(Cc4ccccn4)c3C[C@H]2CN1C(=O)c1ccccc1 | 2.3 | 1.26 | 0.464 | 0.8 | 0.169 | -0.332 | 1.37 | -0.467 | 1.2 | 1.91 (inactive) | 0.782 | -1.47 (inactive) | 0.621 (inactive) | 0.201 (inactive) | 1.03 (inactive) | 0.523 | 1.1 | -0.367 | 1.05 | -0.622 |
| Cc1cc(C)c(C(O)C2C=CC3C(=O)N(c4ccccc4)C(=O)C3N2Nc2ccc(C#N)cc2)c(C)c1 (stereo not given) | 1.21 | 1.23 | 0.388 | 0.912 | 0.509 | 0.312 | -0.613 | 0.302 | 1.03 | -0.75 (inactive) | 0.461 | 0.287 (inactive) | -1.36 (inactive) | 0.246 (inactive) | 1.19 (inactive) | 2 | 0.427 | 0.221 | 1.51 | -0.438 |
| COCCOC(=O)N1C(=O)[C@@]2(c3ccccc31)[C@H](C(=O)Nc1nc3ccccc3s1)[C@H]1C(=O)O[C@H](c3ccccc3)[C@H](c3ccccc3)N1[C@@H]2c1ccc(OCCO)cc1 | 1.8 | 1.17 | 0.462 | 0.962 | 1.33 | 0.826 | -2.32 | 1.33 | 0.992 | -2.11 (inactive) | 0.931 | -2.34 (inactive) | -0.706 (inactive) | -0.878 (inactive) | -0.523 (inactive) | 0.82 | 0.038 | 0.488 | 1.25 | 1.12 |
| O=c1cccc(CCc2ccccc2)o1 | 1.24 | 0.741 | 0.675 | -0.229 | 0.641 | 0.257 | 0.426 | 0.593 | 0.211 | 0.0302 (inactive) | -0.187 | -0.908 (inactive) | 0.624 (inactive) | 1.08 (inactive) | 1.03 (inactive) | -0.0374 | 0.0357 | -0.221 | -0.15 | 0.943 |
| C=CCC(OC(C)=O)[C@@H]1[C@@H](N(Cc2ccc(-c3ccccc3)cc2)C(=O)Cc2ccc(F)cc2)c2cc(OCCCO)ccc2N1C(=O)c1ccc2ccccc2n1 (stereo not given in full) | -0.26 | -0.0475 | -0.312 | 0.165 | 0.177 | 0.253 | 1.94 | -0.192 | 0.216 | -1.26 (inactive) | -0.212 | 0.0753 (inactive) | -0.201 (inactive) | 2.31 (inactive) | -0.116 (inactive) | 0.171 | 0.151 | 0.226 | 0.0886 | 0.321 |
| O=C(CCN1CCOCC1)c1cccc(O)c1 | 1.52 | 0.854 | 0.531 | 0.884 | 1.35 | 1.55 | 0.574 | 1.41 | 1.07 | 0.618 (inactive) | 0.361 | -2.97 (inactive) | -0.779 (inactive) | 0.182 (inactive) | 5.37 (inactive) | 0.802 | -0.0962 | 2.59 | 1.38 | 1.82 |
